Measurements published in the supplement of paper PMC10127200.
Structures can show the parent of a compound that is named as a salt.

Assays:
Assay in all cases: Euclidean distance of Cell Painting phenotypic profile (signed KS, 77 features) to DMSO centroid (dimensionless distance); 5 or 10 uM (library dependent); higher = stronger phenotypic change vs DMSO (phenoactivity)
Settings in all cases: 48 h
786-O = tested on: 786-O
Method in brief: (§1)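 At 10 or 5 uM, as set by the library, and 0.1% DMSO final, compounds were applied for 48 h to five cancer lines and one healthy fibroblast line. Stained cells were imaged confocally at 20X in 9 fields per well, and Harmony extracted 77 features scored as signed Kolmogorov-Smirnov statistics against vehicle wells on the same plate. Profiles underwent plate-position correction, correlation weighting and replicate averaging at the top dose. Phenoactivity is the Euclidean distance from each such profile to the median vehicle profile.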

A549 = tested on: A549
Method in brief: as §1

DU145 = tested on: DU145
Method in brief: as §1

FB = tested on: FB
Method in brief: as §1

HEPG2 = tested on: HEPG2
Method in brief: as §1

OVCAR4 = tested on: OVCAR4
Method in brief: as §1

| SMILES | Euclidean distance (786-O) | Euclidean distance (A549) | Euclidean distance (DU145) | Euclidean distance (FB) | Euclidean distance (HEPG2) | Euclidean distance (OVCAR4) |
| --- | --- | --- | --- | --- | --- | --- |
| NC(=O)N[C@@H](CCC(=O)O)C(=O)O [Carglumic Acid] | 1.22 | 0.653 | 0.949 | 1.06 | 0.389 | 0.68 |
| O=C1OC(CN2CCOCC2)CN1/N=C/c1ccc([N+](=O)[O-])o1 (stereo not given) [Furaltadone HCl] | 0.929 | 1.35 | 1.24 | 1.24 | 0.808 | 2.22 |
| CC1(C)S[C@@H]2[C@H](NC(=O)[C@H](NC(=O)N3CCN(S(C)(=O)=O)C3=O)c3ccccc3)C(=O)N2[C@H]1C(=O)O [Mezlocillin Sodium] | 1.2 | 0.987 | 1.43 | 1.15 | 1.72 | 0.751 |
| O=C(O)c1ccccc1C(=O)Nc1ccc(S(=O)(=O)Nc2nccs2)cc1 [Phthalylsulfathiazole] | 1.08 | 1.02 | 0.914 | 1.11 | 0.685 | 0.869 |
| COc1cc(N)c(Cl)cc1C(=O)NC1CCN(Cc2ccccc2)CC1 [Clebopride (malate)] | 1.13 | 0.613 | 1.21 | 1.12 | 0.547 | 0.852 |
| CC(C)(C#N)c1ccc(N2C(=O)OCc3cnc4ccc(-c5cnc6ccccc6c5)cc4c32)cc1 | 3.92 | 2.98 | 0.959 | 0.992 | 0.996 | 4.19 |
| CC(C)c1c(C(=O)Nc2ccccc2)c(-c2ccccc2)c(-c2ccc(F)cc2)n1CC[C@@H](O)C[C@@H](O)CC(=O)O [atorvastatin] | 1.57 | 1.35 | 3.44 | 3.29 | 0.836 | 1.24 |
| CC(C)N1CCN(c2ccc(OCC3COC(Cn4cncn4)(c4ccc(Cl)cc4Cl)O3)cc2)CC1 (stereo not given) [Terconazole] | 1.82 | 2.07 | 1.88 | 1.04 | 0.664 | 1.06 |
| CN(C)CCOc1ccc(-c2nc(-c3ccncc3)c(-c3ccc4c(c3)CC/C4=N\O)[nH]2)cc1 | 1.49 | 1.63 | 2.08 | 2.65 | 4.66 | 2.22 |
| CN1CCN(c2ccc3nc(-c4c(N)c5c(F)cccc5[nH]c4=O)[nH]c3c2)CC1 [Dovitinib (TKI-258) Dilactic Acid] | 2.81 | 3.4 | 2.01 | 4.28 | 0.932 | 1.96 |
| COc1ccc(CNC(=O)Nc2ncc([N+](=O)[O-])s2)cc1 | 0.769 | 1.95 | 0.841 | 0.936 | 1.02 | 0.694 |
| O=C(Nc1ccccc1)OCC(CN1CCCCC1)OC(=O)Nc1ccccc1 (stereo not given) [Diperodon HCl] | 1.03 | 1.43 | 1.31 | 1.59 | 0.984 | 1.64 |
| CCC(=O)O[C@]1(C(=O)SCF)[C@H](C)C[C@H]2[C@@H]3C[C@H](F)C4=CC(=O)C=C[C@]4(C)[C@@]3(F)[C@@H](O)C[C@@]21C [Fluticasone propionate] | 1.77 | 2.26 | 2.6 | 1.83 | 0.813 | 1.61 |
| CCN(c1cc(-c2ccc(CN3CCOCC3)cc2)cc(C(=O)NCc2c(C)cc(C)[nH]c2=O)c1C)C1CCOCC1 [Tazemetostat (EPZ-6438)] | 0.99 | 1.2 | 0.651 | 0.92 | 0.489 | 1.16 |
| O=C(/C=C/c1ccc(O)cc1)c1ccc(O)cc1O [Isoliquiritigenin] | 0.936 | 1.2 | 1.16 | 0.82 | 0.786 | 0.885 |
| CN(CCOc1ccc(CC2SC(=O)NC2=O)cc1)c1ccccn1 (stereo not given) [Rosiglitazone HCl] | 1.13 | 1.65 | 1.31 | 1.07 | 2.06 | 1.27 |
| Nc1ccn([C@@H]2O[C@H](CO)[C@@H](O)[C@@H]2O)c(=O)n1 [Cytarabine] | 3.08 | 2.79 | 2.54 | 3.39 | 2.79 | 3.15 |
| COc1cc2nccc(Oc3ccc(NC(=O)NC4CC4)c(Cl)c3)c2cc1C(N)=O [Lenvatinib (E7080)] | 2.11 | 0.779 | 1.02 | 3.36 | 1.02 | 1.33 |
| CNC(=O)c1ccc2cc([C@@]3(O)CCn4cncc43)ccc2c1 [TAK-700 (Orteronel)] | 0.951 | 0.683 | 0.67 | 1.1 | 1.1 | 0.845 |
| C=CC(=O)Nc1cc(Nc2nccc(-n3cc(CN(C)C)c(-c4ccccc4)n3)n2)c(OC)cc1N1CCOCC1 | 0.904 | 1.76 | 1.79 | 1.2 | 1.27 | 2.16 |
| C=CC(=O)Nc1cc(Nc2nccc(-c3cn(C)c4ccccc34)n2)c(OC)cc1N(C)CCN(C)C [Osimertinib mesylate] | 4.85 | 4.05 | 2.93 | 5.59 | 5.06 | 4.46 |
| CCC(=O)N1CCN(c2ccc(-n3c(=O)ccc4cnc5ccc(-c6cnc7ccccc7c6)cc5c43)cc2C(F)(F)F)CC1 [Torin 1] | 2.66 | 3.46 | 2.74 | 4.26 | 2.78 | 3.47 |
| O=C1CC[C@H](N2Cc3c(OCc4ccc(CN5CCOCC5)cc4)cccc3C2=O)C(=O)N1 [Iberdomide(CC220)] | 1.05 | 1.02 | 0.711 | 1.32 | 1.24 | 0.967 |
| C/C(=C\C(=O)Nc1ccccc1C(=O)O)c1ccc2ccccc2c1 | 0.939 | 1.46 | 1.76 | 1.59 | 0.714 | 0.731 |
| COc1cc(NS(C)(=O)=O)ccc1Nc1c2ccccc2nc2ccccc12 [Amsacrine hydrochloride] | 3.5 | 3.49 | 4.13 | 3.04 | 3.28 | 3.46 |
| Nc1ccc2ncnc(NCCc3ccc(Oc4ccccc4)cc3)c2c1 | 1.67 | 1.95 | 1.06 | 1.68 | 3.12 | 0.755 |
| CCCCCCCCCCCCCCCCOc1nc2ccc(C)cc2c(=O)o1 [Cetilistat] | 1 | 1.33 | 0.996 | 0.737 | 0.864 | 0.764 |
| CO[C@@]1(NC(=O)Cc2cccs2)C(=O)N2C(C(=O)O)=C(COC(N)=O)CS[C@@H]21 [Cefoxitin] | 0.82 | 0.39 | 0.617 | 0.482 | 0.307 | 1.03 |
| CCc1oc2ccccc2c1C(=O)c1cc(Br)c(O)c(Br)c1 [Benzbromarone] | 0.882 | 0.749 | 0.48 | 1.01 | 0.723 | 1.14 |
| Cc1nc2ccc(-n3ncc(C(=O)c4cc5ccccc5[nH]4)c3N)cc2[nH]1 | 2.53 | 2.28 | 1.14 | 3.31 | 1.73 | 1.67 |
